Experimental data: PubChem BioAssay (EPA / NIEHS)
Activity calls are given as the source filed them. Rule for the calls: active = hit-call score of the fitted dose curve at least 0.9, where 1 is the maximum; inactive = score below 0.9.

What was measured:
[1] = BSK_BT_PBMCCytotoxicity: PBMC Cytotoxicity Assessment in the BioMAP Diversity Plus: BT Assay (AID 2284225); conditions: primary human B cells with PBMC;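 note: PBMC viability measured by Alamar Blue dye reduction fluorescence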
Summary of the method: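 75,000 cells/well; cpd 1 h → SEB + TSST-1 (20 ng/mL final each) → 90 h → Alamar Blue 6 h → fluor. 546/580 nm. DMSO = neg. control/baseline.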

[2] = read-out: Secreted IgG (sIgG), gene 3500; assay: BSK_BT_sIgG: BioMAP Diversity Plus: BT Assay for Secreted IgG (sIgG) Biomarker Activity (AID 2284226); conditions: primary human B cells with PBMC
Summary of the method: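 Secreted IgG from a human primary B cell–PBMC co-culture was measured by ELISA 24 hours after dosing, with DMSO defining baseline activity.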

[3] = BSK_BT_Bcell_Proliferation: Viability Assessment in the BioMAP Diversity Plus: BT Assay for B cell Proliferation (AID 2284227); conditions: primary human B cells with PBMC
Summary of the method: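 Human B cell/PBMC co-culture; test chemical added; 72 h; TCA fix (10%), 0.1% SRB stain, A560 for total protein as a proliferation read-out; positive-direction fit vs DMSO baseline.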

[4] = read-out: Interleukin 6 (IL6), IL6 (gene 3569); assay: BSK_BT_xIL6: BioMAP Diversity Plus: BT Assay for Interleukin 6 (IL6) Biomarker Activity (AID 2284228); conditions: primary human B cells with PBMC
Summary of the method: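 IL-6 secretion measured (Luminex xMAP) in human primary B cell + PBMC co-culture at 24 h of chemical exposure; DMSO served as negative control and activity baseline, with curves fitted for increase.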

[5] = read-out: Interleukin 17A (IL17A), IL17A (gene 3605); assay: BSK_BT_xIL17A: BioMAP Diversity Plus: BT Assay for Interleukin 17A (IL17A) Biomarker Activity (AID 2284229); conditions: primary human B cells with PBMC
Summary of the method: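 Human primary B cells plus PBMC, treated 24 h with chemicals; supernatant IL-17A quantified on Luminex xMAP beads. Gain of signal over DMSO control scored as activity.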

[6] = read-out: Tumor necrosis factor (Homo sapiens) (UniProt P01375); assay: BSK_BT_xTNFa: BioMAP Diversity Plus: BT Assay for Tumor necrosis factor alpha (TNF-alpha) Biomarker Activity (AID 2284230); conditions: primary human B cells with PBMC
Summary of the method: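 Read-out: Luminex xMAP quantitation of secreted TNF-alpha from a B cell/PBMC co-culture 24 h after compound addition. Signal analysed relative to DMSO vehicle, positive fitting direction.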

[7] = read-out: Vascular cell adhesion molecule 1 (VCAM1), VCAM1 (gene 7412); assay: BSK_MyoF_VCAM1: BioMAP Diversity Plus: MyoF Assay for Vascular cell adhesion molecule 1 (VCAM1) Biomarker Activity (AID 2284231); conditions: primary human lung fibroblasts
Summary of the method: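 VCAM-1 levels, lung fibroblasts, ELISA, 24 h exposure, increase scored relative to DMSO.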

Chain of Tumor necrosis factor (Homo sapiens) (P01375 whole entry, looked up): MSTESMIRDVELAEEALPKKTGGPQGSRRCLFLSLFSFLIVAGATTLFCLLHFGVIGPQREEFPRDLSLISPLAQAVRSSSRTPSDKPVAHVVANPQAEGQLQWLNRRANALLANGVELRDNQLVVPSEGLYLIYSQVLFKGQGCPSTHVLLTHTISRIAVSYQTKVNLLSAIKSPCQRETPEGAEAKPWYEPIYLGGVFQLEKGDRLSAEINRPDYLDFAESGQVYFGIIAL

In the case of `C1=CC2C3C=CC(C3)C2C1` (configuration not stated), the outcome [1] is reported as “inactive”, the outcome [2] is reported as “inactive” and the outcome [3] is reported as “inactive”. For the same molecule, the outcome [4] was “inactive”, the outcome [5] was “inactive” and the outcome [6] was “inactive”. For the same molecule, the outcome [7] was “inactive”.

With `Cc1cc(CCC(=O)OCCOCCOCCOC(=O)CCc2cc(C)c(O)c(C(C)(C)C)c2)cc(C(C)(C)C)c1O` the outcome [1] was “inactive”, the outcome [2] was “inactive” and the outcome [3] was “inactive”. The outcome [4] was “inactive”, the outcome [5] was “inactive” and the outcome [6] was “inactive”. The outcome [7] was “inactive”.

In the case of `c1ccc(Oc2ccccc2)cc1`, the outcome [1] is reported as “inactive”, the outcome [2] is reported as “inactive” and the outcome [3] is reported as “inactive”. The outcome [4] was “inactive”, the outcome [5] was “inactive” and the outcome [6] was “inactive”. The outcome [7] was “inactive”.

With `COc1ccc(OC)c(N=Nc2c(O)ccc3ccccc23)c1` the outcome [1] was “inactive”, the AC50 [2] was 9.86 µM (active) and the outcome [3] was “inactive”. For the same molecule, the outcome [4] was “inactive”, the outcome [5] was “inactive” and the outcome [6] was “inactive”. For the same molecule, the AC50 [7] was 9.05 µM (active).

With `CC(C)(C)CC(C)(C)c1ccc(OCCOCC[N+](C)(C)Cc2ccccc2)cc1` the AC50 [1] was 8.02 µM (active), the AC50 [2] was 1.57 µM (active) and the AC50 [3] was 5 µM (active). The outcome [4] was “inactive”, the AC50 [5] was 8.48 µM (active) and the AC50 [6] was 5 µM (active). For the same molecule, the AC50 [7] was 8.24 µM (active).

For `IC(I)I`, the outcome [1] was “inactive”, the outcome [2] was “inactive” and the outcome [3] was “inactive”. The outcome [4] was “inactive”, the outcome [5] was “inactive” and the outcome [6] was “inactive”. For the same molecule, the outcome [7] was “inactive”.

In the case of `CS(=O)(=O)c1ccc(C2=C(c3ccccc3)C(=O)OC2)cc1`, the outcome [1] is reported as “inactive”, the outcome [2] is reported as “inactive” and the outcome [3] is reported as “inactive”. For the same molecule, the outcome [4] was “inactive”, the outcome [5] was “inactive” and the outcome [6] was “inactive”. The outcome [7] was “inactive”.

With `O=C1OC2(c3ccccc31)c1ccc(O)c(Br)c1Oc1c2ccc(O)c1Br` the outcome [1] was “inactive”, the outcome [2] was “inactive” and the outcome [3] was “inactive”. For the same molecule, the outcome [4] was “inactive”, the outcome [5] was “inactive” and the outcome [6] was “inactive”. The outcome [7] was “inactive”.

In the case of `CCCCN(CCCC)C(=O)N(CCCC)CCCC`, the AC50 [1] is reported as 32.8 µM (active), the AC50 [2] is reported as 14.6 µM (active) and the AC50 [3] is reported as 31.4 µM (active). The AC50 [4] was 29 µM (active), the AC50 [5] was 14.5 µM (active) and the AC50 [6] was 30.3 µM (active). For the same molecule, the AC50 [7] was 10.5 µM (active).

With `CN(C)C(=S)SC(=S)N(C)C` the AC50 [1] was 0.396 µM (active), the AC50 [2] was 0.244 µM (active) and the AC50 [3] was 0.436 µM (active). The AC50 [4] was 0.6 µM (active), the AC50 [5] was 0.367 µM (active) and the AC50 [6] was 0.504 µM (active). For the same molecule, the AC50 [7] was 35.5 µM (active).

With `CCCCCC(C=O)=Cc1ccccc1` the outcome [1] was “inactive”, the AC50 [2] was 26.9 µM (active) and the outcome [3] was “inactive”. The outcome [4] was “inactive”, the outcome [5] was “inactive” and the outcome [6] was “inactive”. The AC50 [7] was 34.2 µM (active).

For `C=C(C)[C@H]1CC=C(C)C(=O)C1`, the outcome [1] was “inactive”, the outcome [2] was “inactive” and the outcome [3] was “inactive”. For the same molecule, the outcome [4] was “inactive”, the outcome [5] was “inactive” and the outcome [6] was “inactive”. For the same molecule, the outcome [7] was “inactive”.

With `CCCCOC(=O)CCCCCCCC(=O)OCCCC` the outcome [1] was “inactive”, the outcome [2] was “inactive” and the outcome [3] was “inactive”. For the same molecule, the outcome [4] was “inactive”, the outcome [5] was “inactive” and the outcome [6] was “inactive”. For the same molecule, the outcome [7] was “inactive”.

For `O=C1OC[C@H](Cc2cccc(O)c2)[C@H]1Cc1cccc(O)c1`, the outcome [1] was “inactive”, the outcome [2] was “inactive” and the outcome [3] was “inactive”. For the same molecule, the outcome [4] was “inactive”, the outcome [5] was “inactive” and the outcome [6] was “inactive”. For the same molecule, the outcome [7] was “inactive”.

In the case of `CSCCC=O`, the outcome [1] is reported as “inactive”, the outcome [2] is reported as “inactive” and the outcome [3] is reported as “inactive”. The outcome [4] was “inactive”, the outcome [5] was “inactive” and the outcome [6] was “inactive”. The outcome [7] was “inactive”.

In the case of `CC(C=O)Cc1ccc(C(C)(C)C)cc1` (configuration not stated), the outcome [1] is reported as “inactive”, the outcome [2] is reported as “inactive” and the outcome [3] is reported as “inactive”. For the same molecule, the outcome [4] was “inactive”, the outcome [5] was “inactive” and the outcome [6] was “inactive”. For the same molecule, the outcome [7] was “inactive”.

For `COc1cc(Cl)c(OC)cc1N`, the outcome [1] was “inactive”, the outcome [2] was “inactive” and the outcome [3] was “inactive”. The outcome [4] was “inactive”, the outcome [5] was “inactive” and the outcome [6] was “inactive”. The outcome [7] was “inactive”.

In the case of `CC(C)(N=C=O)c1cccc(C(C)(C)N=C=O)c1`, the outcome [1] is reported as “inactive”, the outcome [2] is reported as “inactive” and the outcome [3] is reported as “inactive”. For the same molecule, the outcome [4] was “inactive”, the outcome [5] was “inactive” and the outcome [6] was “inactive”. For the same molecule, the outcome [7] was “inactive”.

For `C=C(C)C(=O)OCCOCCOCCOCCOC(=O)C(=C)C`, the outcome [1] was “inactive”, the AC50 [2] was 20 µM (active) and the outcome [3] was “inactive”. The outcome [4] was “inactive”, the outcome [5] was “inactive” and the outcome [6] was “inactive”. The outcome [7] was “inactive”.

With `CC(=O)Nc1ccc(C(=O)CCl)cc1` the AC50 [1] was 5.36 µM (active), the AC50 [2] was 2.21 µM (active) and the AC50 [3] was 5.39 µM (active). For the same molecule, the AC50 [4] was 3.46 µM (active), the AC50 [5] was 2.25 µM (active) and the AC50 [6] was 8.47 µM (active). The AC50 [7] was 23.9 µM (active).

For `CN(c1nccc(=O)[nH]1)C1CCN(c2nc3ccccc3n2Cc2ccc(F)cc2)CC1`, the outcome [1] was “inactive”, the AC50 [2] was 14.6 µM (active) and the outcome [3] was “inactive”. For the same molecule, the outcome [4] was “inactive”, the outcome [5] was “inactive” and the outcome [6] was “inactive”. For the same molecule, the AC50 [7] was 3.1 µM (active).
